Test results: PubChem BioAssay (NCI)
The panel holds about 83,000 compounds, 20% with a hit somewhere; the sample as a whole holds those more often.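 Cells were grown in 96-well plates and exposed to the test compound at a single concentration for 48 hours; results are reported as percent growth, with values below 10 considered active.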 Values without a mark were called inactive. Activity calls are given as the source filed them.

Legend:
Experiment in all cases: NCI-60 one-dose screen, 48 h (100 = growth as untreated, 0 = no growth, -100 = all killed)
Settings in all cases: 10 µM unless noted
NCI-H23 lung = test system: NCI-H23 lung
NCI-H226 lung = test system: NCI-H226 lung
NCI-H322M lung = test system: NCI-H322M lung
HOP-62 NSCLC = test system: HOP-62 NSCLC
NCI-H460 lung = test system: NCI-H460 lung
HOP-92 NSCLC = test system: HOP-92 NSCLC
NCI-H522 lung = test system: NCI-H522 lung
A549/ATCC NSCLC = test system: A549/ATCC NSCLC
786-0 renal = test system: 786-0 renal
COLO 205 colon = test system: COLO 205 colon
DU-145 prostate = test system: DU-145 prostate
K-562 leukemia = test system: K-562 leukemia
MALME-3M melanoma = test system: MALME-3M melanoma
MDA-MB-231 breast = test system: MDA-MB-231 breast
RXF 393 renal = test system: RXF 393 renal
SF-268 CNS = test system: SF-268 CNS
SF-295 CNS = test system: SF-295 CNS
SF-539 CNS = test system: SF-539 CNS
UACC-257 melanoma = test system: UACC-257 melanoma
M14 melanoma = test system: M14 melanoma

Row | SMILES | growth (NCI-H23 lung) | growth (NCI-H226 lung) [%] | growth (NCI-H322M lung) | growth (HOP-62 NSCLC) | growth (NCI-H460 lung) | growth (HOP-92 NSCLC) [%] | growth (NCI-H522 lung) | growth (A549/ATCC NSCLC) | growth (786-0 renal) | growth (COLO 205 colon) | growth (DU-145 prostate) | growth (K-562 leukemia) | growth (MALME-3M melanoma) | growth (MDA-MB-231 breast) | growth (RXF 393 renal) | growth (SF-268 CNS) [%] | growth (SF-295 CNS) | growth (SF-539 CNS) | growth (UACC-257 melanoma) [%] | growth (M14 melanoma)
1 | CN1CCN(c2ccc(C(=O)/C=C/c3cc(F)cc(C(F)(F)F)c3)cc2)CC1 | 72% | 61.8 | 78.9% | 93.1% | 80.2% | 40.6 | 83.4% | 66.2% | 89.7% | 100% | 49.6% | 11.1% | 91.7% | 72.9% | 70.5% | 82.8 | 88.6% | 59.5% | 91.1 | 92.2%
2 | O=C(N/N=C/c1cc2ccccc2nc1Cl)c1cc(-c2nc3ccccc3[nH]2)nc2ccccc12 | 96.2% | 100 | 99.9% | 97.9% | 104% | 72.4 | 83.6% | 95.1% | 85.3% | 98.3% | 87.7% | 83.6% | 124% | 99% | 96.2% | 87.8 | 89.7% | 103% | 118 | 109%
3 | Cc1ccc2c(n1)C(=O)C(Cl)=C(Nc1cccc(C(=O)OC(C)(C)C)c1)C2=O | 73.7% | 82.8 | 112% | 108% | 101% | 88.8 | 60.6% | 106% | 99.8% | 119% | 94.8% | -18.1% (active) | 127% | 74.4% | 84.3% | 93.4 | 104% | 105% | 72.3 | 96.5%
4 | COc1ccc(C(=O)c2c(N)c(C#N)cn2-c2ccc(Cl)cc2Cl)cc1 | 93.3% | 97.2 | 93.8% | 99.7% | 100% | 101 | 90.3% | 93.4% | 103% | 109% | 110% | 93.6% | 96.9% | 90.8% | 97% | 100 | 98.8% | 102% | 98.2 | 91.2%
5 | CC1(C)CC[C@]23CC[C@]4(C)[C@H](CC[C@@H]5[C@@]6(C)CC[C@H](N)C(C)(C)[C@@H]6CC[C@]54C)[C@H]2[C@H]1OC3 | 88.8% | 96.6 | 93.6% | 96.1% | -34.8% (active) | 69.3 | 99% | 24.3% | -60.4% (active) | -40.4% (active) | -25.2% (active) | -31.2% (active) | 109% | 30.1% | 38.1% | 80.9 | 78% | 74.1% | 98.9 | 82.8%
6 | NS(=O)(=O)c1ccc(Nc2nc(N/N=C/C=C/c3ccccc3)nc(Nc3ccccc3)n2)cc1 | 40.1% | 58.6 | 56.8% | 56.2% | 6.23% (active) | 83.9 | 66.4% | 69.3% | 37.6% | 55.3% | 42.5% | 27.1% | 50.7% | 47.9% | -8.45% (active) | 46 | 44.5% | 39.4% | 79.2 | 40.3%
7 | Cc1[nH]c(C(=O)Nc2ccccc2OCc2cccc(C(=O)NC3CCCNC3)c2)c(Cl)c1Cl (stereo not given) | -76.7% (active) | 73.3 | -93.7% (active) | -42.2% (active) | -68.5% (active) | 47.9 | -50.9% (active) | -52.6% (active) | -71.6% (active) | -33.2% (active) | -89% (active) | -38.9% (active) | -68.4% (active) | -68% (active) | -69.4% (active) | 25.1 | -87.9% (active) | -84.6% (active) | 94.6 | -87% (active)
